Assay results taken from PubChem BioAssay (NCI).
Where “and” joins values, the source holds several entries; their conditions need not be identical. Equal values may be shown once. Compounds without any hit were thinned out: in the full panel of roughly 83,000, 20% have a hit.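 Percent growth is the endpoint: 0 to 100 indicates growth inhibition (40 means 60% inhibition), 0 means no net growth, and negative values indicate cell death.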 Calls of active or inactive are those of the source. The calls were made as follows: active = growth percent below 10; inactive = the rest.

Columns and labels:
Assay in all cases: NCI-60 one-dose screen, 48 h (100 = growth as untreated, 0 = no growth, -100 = all killed)
Details in all cases: 10 µM unless noted
[1] = system: T-47D breast
[2] = system: BT-549 breast
[3] = system: MDA-MB-435 melanoma
[4] = system: SW-620 colon
[5] = system: MCF7 breast
[6] = system: HCT-116 colon
[7] = system: HCC-2998 colon
[8] = system: KM12 colon

Structure (SMILES)	growth [1]	growth [2]	growth [3]	growth [4]	growth [5]	growth [6]	growth [7]	growth [8]
NCCSC(C[N+](=O)[O-])c1ccccc1Cl (stereo unspecified)	87.5% (inactive)	81.1% (inactive)	-24.7% (active)	-51.3% (active)	-19.1% (active)	-83.9% (active)	-77.8% (active)	-55.6% (active)
O=C(O)CSCc1nc2ccccc2[nH]1	104% (inactive)	108% (inactive)	115% (inactive)	103% (inactive)	96.4% (inactive)	107% (inactive)	103% (inactive)	111% (inactive)
N/C(=N\N=C\c1ccc2c(c1)OCO2)N/N=C\c1ccc2c(c1)OCO2	112% (inactive) and 107% (inactive)	95.6% (inactive) and 67.7% (inactive)	81.2% (inactive) and 65.5% (inactive)	101% (inactive) and 75.2% (inactive)	94% (inactive) and 56% (inactive)	97.6% (inactive) and 48.8% (inactive)	103% (inactive) and 86.1% (inactive)	93.5% (inactive) and 70.3% (inactive)
CC1=C(/C=C/C(C)=C/C=C/C(C)=C/C(=O)O)C(C)(C)CCC1	63.4% (inactive) and 86.2% (inactive) and 77.1% (inactive)	100% (inactive) and 84.9% (inactive) and 99.2% (inactive)	92.3% (inactive) and 90.7% (inactive) and 107% (inactive)	111% (inactive) and 106% (inactive) and 116% (inactive)	68.6% (inactive) and 67.4% (inactive) and 73.2% (inactive)	83% (inactive) and 98.7% (inactive) and 89.6% (inactive)	108% (inactive) and 111% (inactive) and 105% (inactive)	94.7% (inactive) and 105% (inactive) and 102% (inactive)
CN1CCN(C2CCN(C(=O)Nc3cc(Oc4ccc(NC(=O)C5(C(=O)Nc6ccc(F)cc6)CC5)c(F)c4)ccn3)CC2)CC1	-66.4% (active) and 83.7% (inactive)	-68.7% (active) and 98.5% (inactive)	-93% (active) and 85.8% (inactive)	-14.2% (active) and 122% (inactive)	-42.1% (active) and 76% (inactive)	-58.6% (active) and 69.1% (inactive)	-66.8% (active) and 136% (inactive)	-46% (active) and 30.4% (inactive)
OC(CSc1ccccc1)CN1CCN(c2cccc(Cl)c2)CC1 (stereo unspecified)	90.3% (inactive) and 102% (inactive)	97.7% (inactive)	114% (inactive) and 93.6% (inactive)	105% (inactive)	102% (inactive) and 94% (inactive)	93.3% (inactive) and 97.5% (inactive)	106% (inactive) and 95% (inactive)	109% (inactive) and 101% (inactive)
CN1C(=O)C(N=Nc2ccc([N+](=O)[O-])cc2)SC1=S (stereo unspecified)	50.9% (inactive) and 57.2% (inactive)	71% (inactive) and 67.8% (inactive)	75.8% (inactive) and 85.4% (inactive)	49% (inactive) and 60.3% (inactive)	82.4% (inactive) and 68.8% (inactive)	61.7% (inactive) and 70.5% (inactive)	-0.382% (active)	48.2% (inactive) and 52.8% (inactive)
CCCCCN(CCCCC)CC(O)c1cc2c(c3ccccc13)CCCC2 (stereo unspecified)	51.1% (inactive) and 54.1% (inactive)	88.8% (inactive) and 59.8% (inactive)	83.4% (inactive) and 69.8% (inactive)	28.9% (inactive) and 30.4% (inactive)	44.8% (inactive) and 23.5% (inactive)	20.2% (inactive) and 17.9% (inactive)	13.1% (inactive)	50.5% (inactive) and 35.3% (inactive)
O=C(O)CCCCc1ccc([N+](=O)[O-])cc1	102% (inactive) and 107% (inactive)	100% (inactive)	111% (inactive) and 113% (inactive)	96.4% (inactive) and 116% (inactive)	92.4% (inactive) and 98.2% (inactive)	103% (inactive) and 102% (inactive)	106% (inactive) and 94.9% (inactive)	91.1% (inactive) and 108% (inactive)
COc1cc(C(=O)c2ccc3c(c2)OCO3)cc(OC)c1OC	34.4% (inactive) and 32.8% (inactive)	45.5% (inactive) and 30.3% (inactive)	-19.5% (active) and -21.3% (active)	16.1% (inactive) and 9.92% (active)	23.2% (inactive) and 14.8% (inactive)	27.2% (inactive) and 24.5% (inactive)	60.1% (inactive) and 54.8% (inactive)	24.7% (inactive) and 27.3% (inactive)
CCNC(=O)Nc1ccc(-c2nc3c(c(N4CCOC[C@@H]4C)n2)CCN(C2COC2)C3)cc1	-12.4% (active) and -25.3% (active)	28.9% (inactive) and -1.93% (active)	32.9% (inactive) and 0.798% (active)	62.2% (inactive) and 14% (inactive)	15.6% (inactive) and 11.8% (inactive)	58.9% (inactive) and 28.5% (inactive)	50% (inactive)	47.5% (inactive) and 17.1% (inactive)
CCN(CC)CCCC(C)Nc1ccnc2cc(Oc3ccccc3)ccc12 (stereo unspecified)	28.8% (inactive) and 83.9% (inactive)	62.9% (inactive) and 86% (inactive)	2.5% (active) and 24.4% (inactive)	55.8% (inactive) and 79.4% (inactive)	55.3% (inactive) and 82.7% (inactive)	32% (inactive) and 54.9% (inactive)	90.9% (inactive) and 77.7% (inactive)	78.5% (inactive) and 87.2% (inactive)
COc1cc(NS(C)(=O)=O)ccc1Nc1c2ccccc2nc2c(C)cccc12	2.65% (active) and 4.75% (active)	3.76% (active) and 4.61% (active)	37.1% (inactive) and 45.7% (inactive)	6.14% (active) and 16.4% (inactive)	14.1% (inactive) and 14% (inactive)	0.292% (active) and 8.67% (active)	-60.5% (active) and -6.07% (active)	-32.8% (active) and 7.97% (active)
Nc1nc(SC/C=C/CCl)c2[nH]cnc2n1	108% (inactive) and 92.9% (inactive)	103% (inactive) and 126% (inactive)	105% (inactive) and 101% (inactive)	105% (inactive) and 106% (inactive)	125% (inactive) and 85.4% (inactive)	104% (inactive) and 105% (inactive)	101% (inactive) and 103% (inactive)	107% (inactive) and 111% (inactive)
O=c1c2ccccc2nc2n1Cc1nc3ccccc3c(=O)n1C2	106% (inactive) and 108% (inactive)	89.8% (inactive) and 94.1% (inactive)	93.5% (inactive) and 101% (inactive)	97.3% (inactive) and 103% (inactive)	84.5% (inactive) and 97.9% (inactive)	111% (inactive) and 94.6% (inactive)	106% (inactive) and 104% (inactive)	99.6% (inactive) and 101% (inactive)
CCN(CC)CCNc1cc(-c2cccc(OC(F)(F)F)c2)nc2ccc(N3CCCC3)cc12	64.4% (inactive) and -11.2% (active) and 20.9% (inactive)	-70.7% (active) and 34.3% (inactive) and 62.7% (inactive)	-4.48% (active) and -55% (active) and -33.6% (active)	31% (inactive) and 0.803% (active) and 8.35% (active)	6.94% (active) and -27.3% (active) and -21.5% (active)	-88% (active) and -45.7% (active) and 4.4% (active)	23.8% (inactive) and -45.2% (active) and -4.48% (active)	32.3% (inactive) and -1.83% (active) and 9.39% (active)
CCOc1ccc2c(S(=O)(=O)O)cccc2c1[N+](=O)[O-]	114% (inactive) and 111% (inactive)	119% (inactive) and 103% (inactive)	108% (inactive) and 106% (inactive)	107% (inactive) and 98.2% (inactive)	107% (inactive) and 104% (inactive)	101% (inactive)	109% (inactive)	98.1% (inactive) and 103% (inactive)
